# Assay results reported in PubChem BioAssay (Tox21).
# Results filed as inconclusive are left out. Calls of active or inactive are those of the source. Calls follow the shape of the dose curve; as a rule, active = well fitted curve in the direction sought with a large enough effect in the repeat runs; inconclusive = weak or mixed curves; inactive = no such curve, though single readings can be large; an effect the other way counts as inactive or inconclusive.
# Test system: not listed separately
# Test: qHTS assay to identify small molecule antagonists of the estrogen receptor alpha (ER-alpha) signaling pathway using the BG1 cell line - cell viability counter screen (AID 743081);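 also: compound given together with 17beta-estradiol as the ER stimulus; nearly all actives have a fitted effect of over 45% in size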
# Settings: BG1Luc4E2 viability, CellTiter-Fluor, 22 h; series mostly up to 70.3 µM; activity change, negative = cytotoxicity: at the top concentration
# % is scaled to controls: 0 for no effect and ±100 for the full control effect.
row,Structure (SMILES),"activity change, negative = cytotoxicity"
1,COC(=O)c1cccc(Cl)c1,6.69% (inactive)
2,CCCCCc1cccc(=O)o1,10.3% (inactive)
3,Cc1ccc(C(=O)O)cc1[N+](=O)[O-],5.21% (inactive)
4,CCC/C=C(\C=O)CC,1.09% (inactive)
5,CSc1cnccn1,-1.2% (inactive)
6,CC/C(C)=N\O[Si](C)(O/N=C(\C)CC)O/N=C(\C)CC,-10.7% [at 95 µM] (inactive)
7,CCCSSCCC,-0.286% (inactive)
8,Cc1ncc([N+](=O)[O-])n1CC(C)O (stereo unspecified),-0.296% (inactive)
9,C[C@@H](O)C(=O)O,15.9% [at 95 µM] (inactive)
10,COc1ccc2c(c1)c1c3n2CCN(C)C3=NCC1,-5.68% (inactive)
11,O=C[O][Al]([O]C=O)[O]C=O,-6.57% (inactive)
12,C/C(CC(C)C)=N\O,4.97% (inactive)
13,Cn1nnc2c(C(N)=O)ncn2c1=O,-4.99% (inactive)
14,CC(C)C1OCCN1CCOC(=O)NCCCCCCNC(=O)OCCN1CCOC1C(C)C (stereo unspecified),-4.49% (inactive)
15,CC(C)Cn1cnc2c1c(=O)n(C)c(=O)n2C,-0.722% (inactive)
16,O=C(NCN1CCOCC1)c1cnccn1,10.2% (inactive)

row,Structure (SMILES),"activity change, negative = cytotoxicity"
1,CC1c2ccccc2CN1NC(=O)c1ccc(Cl)c(S(N)(=O)=O)c1 (stereo unspecified),8.71% (inactive)
2,CCCCOC(=O)[C@H](C)O,1.68% (inactive)
3,OC1OCCOC1O (stereo unspecified),14% (inactive)
4,CC(C)(C)NC[C@H](O)COc1cccc2c1CCCC2=O,2.35% [at 32.5 µM] (inactive)
5,O=C(O)CCCCCC(=O)O,15% [at 95 µM] (inactive)
6,C=CCCCCCCCCC(=O)OCCCC,14.8% (inactive)
7,CCOCCOCC,8.79% [at 95 µM] (inactive)
8,OCC1CCC(CO)CC1 (stereo unspecified),3.16% [at 95 µM] (inactive)
9,CCCCCCCCCCOC(C)=O,2.98% (inactive)
10,CC(C)CO,1.48% [at 95 µM] (inactive)
11,CC12CCC(C1)C(C)(C)C2O (stereo unspecified),3.39% (inactive)
12,CC(=O)OC1CCCCC1C(C)(C)C (stereo unspecified),6.41% (inactive)
13,N#CCC(=O)NN,-0.373% (inactive)
14,O=C1CCCCO1,1.79% (inactive)
15,CCO,3.29% [at 95 µM] (inactive)
16,CC1(C)[C@H]2CC[C@](C)(C2)[C@H]1O,0.616% [at 95 µM] (inactive)

# Biological target: Aromatase (Homo sapiens) (UniProt P11511)
# Test: qHTS assay to identify aromatase inhibitors (AID 743083); also: nearly all actives have a fitted effect of over 55% in size
# Settings: MCF-7 aro ERE, testosterone-driven ERE luciferase, 24 h; series mostly up to 70.3 µM; activity, negative = inhibition: at the top concentration
# Chain of Aromatase (Homo sapiens) (P11511 whole entry, looked up): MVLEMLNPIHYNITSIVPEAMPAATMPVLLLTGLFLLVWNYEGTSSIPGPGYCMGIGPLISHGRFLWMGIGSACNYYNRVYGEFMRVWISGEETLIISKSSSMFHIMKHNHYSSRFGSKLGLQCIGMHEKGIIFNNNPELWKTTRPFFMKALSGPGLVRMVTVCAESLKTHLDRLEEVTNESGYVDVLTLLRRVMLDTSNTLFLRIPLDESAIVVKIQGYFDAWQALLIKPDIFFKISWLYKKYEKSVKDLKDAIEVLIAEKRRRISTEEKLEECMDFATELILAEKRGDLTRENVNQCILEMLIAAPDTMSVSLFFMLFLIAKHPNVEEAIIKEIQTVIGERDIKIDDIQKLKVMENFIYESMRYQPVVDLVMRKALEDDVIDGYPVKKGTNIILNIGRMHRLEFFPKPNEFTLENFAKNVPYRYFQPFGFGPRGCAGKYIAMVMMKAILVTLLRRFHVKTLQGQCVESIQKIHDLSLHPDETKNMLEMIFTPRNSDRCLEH
row,Structure (SMILES),"activity, negative = inhibition"
1,COC(=O)c1cccc(Cl)c1,-0.423% (inactive)
2,CCCCCCCCCCCCCCCCCC#N,21.3% [at 95 µM] (inactive)
3,CCCCCc1cccc(=O)o1,1.93% (inactive)
4,Cc1ccc(C(=O)O)cc1[N+](=O)[O-],-7.98% (inactive)
5,CCC/C=C(\C=O)CC,3.01% (inactive)
6,CSc1cnccn1,4.71% (inactive)
7,CC/C(C)=N\O[Si](C)(O/N=C(\C)CC)O/N=C(\C)CC,-13.6% [at 95 µM] (inactive)
8,CCCSSCCC,13.9% (inactive)
9,Cc1ncc([N+](=O)[O-])n1CC(C)O (stereo unspecified),2.04% (inactive)
10,C[C@@H](O)C(=O)O,11.1% [at 95 µM] (inactive)
11,COc1ccc2c(c1)c1c3n2CCN(C)C3=NCC1,11% (inactive)
12,O=C[O][Al]([O]C=O)[O]C=O,5.59% (inactive)
13,C/C(CC(C)C)=N\O,14.3% (inactive)
14,Cn1nnc2c(C(N)=O)ncn2c1=O,-2.18% (inactive)
15,CC(C)C1OCCN1CCOC(=O)NCCCCCCNC(=O)OCCN1CCOC1C(C)C (stereo unspecified),15.7% (inactive)
16,CC(C)Cn1cnc2c1c(=O)n(C)c(=O)n2C,-5.43% (inactive)
17,O=C(NCN1CCOCC1)c1cnccn1,-0.265% (inactive)

row,Structure (SMILES),"activity, negative = inhibition"
1,CC1c2ccccc2CN1NC(=O)c1ccc(Cl)c(S(N)(=O)=O)c1 (stereo unspecified),9.83% (inactive)
2,CCCCOC(=O)[C@H](C)O,18.1% (inactive)
3,OC1OCCOC1O (stereo unspecified),-0.139% (inactive)
4,CC(C)(C)NC[C@H](O)COc1cccc2c1CCCC2=O,-0.294% [at 32.5 µM] (inactive)
5,O=C(O)CCCCCC(=O)O,-12.7% [at 95 µM] (inactive)
6,C=CCCCCCCCCC(=O)OCCCC,-3.26% (inactive)
7,CCOCCOCC,0.361% [at 95 µM] (inactive)
8,OCC1CCC(CO)CC1 (stereo unspecified),17.9% [at 95 µM] (inactive)
9,CCCCCCCCCCOC(C)=O,-3.39% (inactive)
10,CC(C)CO,-17.4% [at 95 µM] (inactive)
11,CC12CCC(C1)C(C)(C)C2O (stereo unspecified),5.58% (inactive)
12,CC(=O)OC1CCCCC1C(C)(C)C (stereo unspecified),8.6% (inactive)
13,CC(=O)OCC(=O)Nc1cc(C#N)cc(NC(=O)COC(C)=O)c1Cl,1.49% (inactive)
14,N#CCC(=O)NN,-5.71% (inactive)
15,O=C1CCCCO1,11.7% (inactive)
16,CCO,2.44% [at 95 µM] (inactive)
17,CC1(C)[C@H]2CC[C@](C)(C2)[C@H]1O,7.98% [at 95 µM] (inactive)
